These results are taken from PubChem BioAssay AID1272365 (Small Molecule Screening Facility, UW Madison, 2018).

“And” between values parts separate entries of the source, which are not always exact repeats. Identical values can stand only once. About 2,600 (0.6%) of roughly 430,000 compounds were called active. The sample holds actives, similar compounds and a random draw of the others, so the mix is not that of the screen. Rule as the data show it: active = inhibition mostly above about 37% (no sharp cut-off); inactive = mostly below about 20%.

The term inhibition denotes the relative decrease from the control value, in per cent.

The subject of this assay is PriA–SSB C-terminal tail interaction (Klebsiella pneumoniae). The assay is described as follows: inhibitors of Klebsiella pneumoniae PriA binding to SSB C-terminal tail, primary screen, biochemical, AlphaScreen (AID 1272365).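 As to inhibition: plate controls were negative control peptide for no effect and reference peptide for full effect.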 The settings on record: AlphaScreen SSBct-PriA binding, biotinylated peptide; at 33 µM, stronger effect = higher value. On the technique in general: In Alpha technology, singlet oxygen from a donor bead excites a nearby acceptor bead.
In the case of `CCc1ccccc1NC(=O)Nc1ccc(Nc2cc(-n3cccn3)ncn2)cc1`, the inhibition is -23% (inactive). Turning to `CCOc1ccc(NC(=O)CCS(=O)(=O)c2cccc3nsnc23)cc1`, the inhibition is -12% (inactive). In the case of `NC(=NOC(=O)c1ccc(=O)n(Cc2ccccc2)c1)c1ccccn1`, the inhibition was 3.95% (inactive). `O=C(Cn1nc(-n2ccc3ccccc32)ccc1=O)Nc1c[nH]c(=O)[nH]c1=O`: the inhibition was -41% (inactive).

Regarding `Cc1ccc2c(Cl)c(C(=O)NCCCn3ccnc3)sc2c1`, the inhibition was 9.4% (inactive). Take `COc1ccc(OC)c(NC(=O)c2ccc(S(=O)(=O)NC3CC3)cc2)c1`: the inhibition was 16% (inactive). The value for `CC(C)Sc1nc(N2CCCC2)c2cnn(CCNC(=O)c3cccs3)c2n1` was -8% (inactive). With `Cc1cc(NC(=O)COC(=O)COc2ccc(Cl)cc2C)c([N+](=O)[O-])cc1C` the figure was 10.3% (inactive). With `CS(=O)(=O)N1CCC(CNC(=O)c2nc3ccccc3s2)CC1`, the inhibition is -21% (inactive).

As for `O=[N+]([O-])c1cc(C(F)(F)F)ccc1NN=C1CCCC1`, the inhibition is 43.5% (active). The value for `O=C(C[C@@H]1C/C=C/CC[C@H](Cc2ccc(F)cc2)C(=O)OC[C@@H](Cc2ccccc2)NC1=O)NCCO` was -9.28% (inactive); that for `NCc1n[nH]c(=O)c2ccccc12` was -2% (inactive) and -4% (inactive); that for `Cc1ccccc1-n1c(O)c(C=CC=Nc2ccccc2)c(=O)[nH]c1=O` was 4.92% (inactive).

In the case of `Cc1ccc(Nc2cc(C)nc3c(C)ccc([N+](=O)[O-])c23)cc1`, the inhibition was 106% (active).

On to `Cn1ccnc1SCC1CCN(C(=O)c2nc3ccccc3s2)CC1`, for which the inhibition is 39% (active). Take `Oc1ccc(CN2CCCC2)c2cccnc12`: the inhibition was 106% (active). For `COc1ccc(OC)c(Nc2nc(CC(=O)N3CCN(c4ncccn4)CC3)cs2)c1`, the inhibition is 19% (active). In the case of `CNC(=O)NC(=O)C(C)N1CCN(C/C=C/c2ccccc2)CC1` (centres undefined), the inhibition is 7.15% (inactive). In the case of `Nc1cncc2cccnc12`, the inhibition was -8% (inactive). Turning to `CCN(CC)CCOc1ccc2c(c1)C(=NNC(=O)c1ccccn1)c1cc(OCCN(CC)CC)ccc1-2`, the inhibition was 42.9% (active). With `COc1ccc(/C=N/Nc2ccccc2[N+](=O)[O-])c(C(=O)O)c1OC` the entry was “inactive”; with `CN1CCN(c2nc3ccc(NC(=O)c4ccc5c(c4)OCO5)cc3s2)CC1`, -2% (inactive); with `Cc1cc(=O)[nH]c(-n2ncc(C(=O)Nc3ccc(OC(F)(F)F)cc3)c2C)n1`, -10% (inactive).

As to `Cc1nc2oc(-c3ccccc3)nc2cc1NC(=O)c1cc(=O)c2ccccc2o1`, the inhibition was -8% (inactive).

With `CCCS(=O)(=O)N1CCc2ccc(NC(=O)c3ccc(Br)o3)cc2C1`, the inhibition is -14% (inactive). On to `COc1cccc(C(=O)N2CC(c3nc(-c4ccccn4)no3)C2)c1`, for which the inhibition is -10% (inactive). For `COc1ccccc1CCNC(=O)C(=O)NC[C@@H](c1ccco1)N1CCc2ccccc21`, the inhibition was 8% (inactive).

Regarding `O=S(=O)(CCc1ccccc1)NCC(O)c1ccoc1` (centres undefined), the inhibition is -25% (inactive). In the case of `O=C(NN=Cc1cc(Cl)cc([N+](=O)[O-])c1O)c1cccc(S(=O)(=O)N2CCOCC2)c1`, the inhibition was 41.7% (active). The value for `CC(=NNC(=O)C(c1ccncc1)N1CCOCC1)c1ccc(Br)cc1` (centres undefined) was 1.79% (inactive); that for `O=S(=O)(/C=C/c1ccccc1)N1CCCSCC1CN1CCOCC1` (centres undefined) was -4% (inactive); that for `COc1ccccc1-c1nnc2n1N=C(c1ccc(Br)cc1)CS2` was -20% (inactive).

In the case of `CCCNS(=O)(=O)c1ccc2c(c1)CCCN2C(C)=O`, the inhibition is -6.74% (inactive). Take `O=C(Nc1ccc2c(c1)OCO2)c1ccc2nccnc2c1`: the inhibition was -19% (inactive). The value for `Cc1cccc(N=C2NN=C(c3c[nH]c4ccccc34)CS2)c1` was 48.7% (active); that for `Brc1ccc(-c2nn[nH]n2)cc1` was -6.63% (inactive). For `COc1ccc(C(=O)NN=C(c2ccccc2)c2ccccn2)cc1`, the inhibition was -7.73% (inactive). For `CC(=O)Nc1cccc(C(C)=NNc2ccc(S(=O)(=O)Nc3ccccc3C(=O)O)cc2[N+](=O)[O-])c1`, the inhibition was 12% (inactive). Take `CN1CCN(C(=O)c2ccc(-c3ccc(Br)cc3)o2)CC1`: the inhibition is 39% (active) and 2.72% (inactive).

For `COc1ccc(NC(=O)Cn2ncn3nc(-c4ccc(F)cc4)cc3c2=O)cc1Cl`, the inhibition is 6% (inactive). Turning to `CCn1ccnc1CN1CCN(C)CC1`, the inhibition is 0% (inactive).

For the compound `CCOC(=O)c1sc(NC(=O)CSc2nnc(CNC(=O)c3ccc(Cl)cc3Cl)n2C)c(C(=O)OCC)c1C`, the inhibition was 5% (inactive) and -12% (inactive). In the case of `O=c1c2cc(-c3cccs3)nn2cnn1Cc1nc(-c2ccc(OCc3ccccc3)cc2)no1`, the inhibition was -16% (inactive). As to `c1ccc(CN2CCC(N=C3NN=C(c4ccc5c(c4)OCCO5)CS3)CC2)cc1`, the inhibition is 49.7% (active). Consider `Cc1ccc(-c2cc3c(=O)n(CC(=O)Nc4ccc5c(c4)OCO5)ncn3n2)cc1C`, for which the inhibition is -17% (inactive). `CCCCOCCCn1c(NS(=O)(=O)c2ccc3ccccc3c2)c(S(=O)(=O)c2ccc(C)cc2)c2nc3ccccc3nc21`: the inhibition was 59.9% (active). Consider `Cc1cc2cc3c(N)[nH]nc3nc2cc1C`, for which the inhibition is -6.78% (inactive). The value for `O=C(O)CNC(=O)CN1C(=O)S/C(=C\C=C\c2ccccc2)C1=O` was -12% (inactive); that for `O=C(Oc1ccc(C(=S)N2CCOCC2)cc1)c1ccc(F)cc1` was -4.78% (inactive).

On to `O=[N+]([O-])c1ccc(C=NN2CCN(c3ccc(Cl)cc3)CC2)cc1`, for which the inhibition is -20.9% (inactive). As for `COc1cc([N+](=O)[O-])cc(C=NNC(=O)c2ccc(C)nc2)c1O`, the inhibition is 79.7% (inactive).

In the case of `COCCN1CCCc2ccc(NS(=O)(=O)CCc3ccccc3)cc21`, the inhibition is 34% (active).

As for `CCOC(=O)CSc1nnc(CNC(=O)Cc2ccccc2)n1-c1ccccc1OC`, the inhibition was -1.32% (inactive).

Take `O=C(c1ccc(S(=O)(=O)N2CCCCC2)cc1)N(c1cccc(Cl)c1)C1C=CS(=O)(=O)C1` (centres undefined): the inhibition is -8% (inactive). As for `COC(=O)Nc1nc(CC(=O)Nc2ccccc2OC)cs1`, the inhibition was -13% (inactive). As to `COc1cc(NS(=O)(=O)c2ccc(NC(=O)c3cc4c(ccc5ccccc54)oc3=O)cc2)ncn1`, the inhibition is -16% (inactive). As to `NS(=O)(=O)c1ccc(CCNC(=O)C(=O)Nc2nc3ccccc3s2)cc1`, the inhibition is -20% (inactive). On to `CCOCC(=O)NCc1ccc2c(c1)cc(C)n2C`, for which the inhibition is 0.95% (inactive). With `CCc1ccccc1NC(=O)NCCOc1ccc2nnc(-c3cccc(F)c3)n2n1`, the inhibition was -4% (inactive).

For the compound `Cc1c(NC(=O)COc2cccc(OCCC(C)C)c2)c(=O)n(-c2ccccc2)n1C`, the inhibition is -3% (inactive). As for `O=C(NCCc1ccc(N2CCCC2)cc1)c1ccco1`, the inhibition is -19% (inactive).

For `COc1cc(NC(=O)Cc2c(C)noc2C)ncn1`, the inhibition was -19% (inactive).

As to `CC(=O)c1c(C)n(-c2ccc(C)cc2)c2ccc(O)cc12`, the inhibition is -0.78% (inactive). In the case of `CC1CCN(c2nc(-c3ccccn3)nc3ccccc23)CC1`, the inhibition was 102% (active). In the case of `Cc1cc(=O)[nH]c(-n2nc(C)c(CCC(=O)Nc3ccc(Cl)cc3)c2C)n1`, the inhibition is -4% (inactive). Consider `N#Cc1nc(-c2ccco2)oc1N1CCN(C(=O)c2ccccc2F)CC1`, for which the inhibition was 9% (inactive). For the compound `CCOC(=O)c1c(NC(=O)c2c(F)cccc2F)sc2c1CCN(C(=O)OCC)C2`, the inhibition is -7% (inactive) and -12% (inactive).

With `CC(NC(=O)c1ccccc1)C(c1ccccc1)N(C)C` (centres undefined), the inhibition is 25% (inactive). With `c1ccc(-c2ccc(-c3csc4ncnc(N5CCCCCC5)c34)cc2)cc1`, the inhibition was -3% (inactive).

For `Cc1ccc(/C=C/S(=O)(=O)N2CC(S(=O)(=O)c3ccc(F)cc3)C2)cc1`, the inhibition was -9% (inactive).

Turning to `O=C(ON=Cc1ccc(N2CCCCC2)c([N+](=O)[O-])c1)c1c(F)cccc1F`, the inhibition is 41.1% (active). Take `COc1ccc(N2CCN(C(=S)Nc3ccc(C(C)=O)cc3)CC2)cc1`: the inhibition is 5% (inactive).

Consider `O=C(Cn1c(C2CC2)nc2c(cnn2-c2ccccc2)c1=O)Nc1cccc(Cl)c1`, for which the inhibition is 2% (inactive). As to `Cc1cc(NC(=O)CSc2nnc(-c3ccc(Cl)s3)o2)no1`, the inhibition is 43.9% (active) and 1% (inactive). For the compound `Cc1ccc(S(=O)(=O)c2c(N)n(N=Cc3ccco3)c3nc4ccccc4nc23)cc1`, the inhibition was 11% (inactive).

With `O=C(Nc1nccs1)C1CCCN1S(=O)(=O)c1cccc2cccnc12` (centres undefined), the inhibition is -2.31% (inactive).

Turning to `COc1cccc(Cn2cc(C(=O)c3ccccc3)c(=O)c3cc4c(cc32)OCCO4)c1`, the inhibition is -13% (inactive). The value for `CS(=O)(=O)N1CCCC(C(=O)Nc2nc(-c3nc4ccccc4s3)cs2)C1` (centres undefined) was -20% (inactive). The value for `O=[N+]([O-])c1cc(C(F)(F)F)ccc1NCCc1ccncc1` was -11.2% (inactive); that for `CCc1ccc(S(=O)(=O)N2CCOC(c3ccccc3)C2)s1` (centres undefined) was -11% (inactive). As to `O=S(=O)(Nc1ccc(Nc2ccc(-n3cccn3)nn2)cc1)c1ccccc1Cl`, the inhibition was 100% (active). As for `CN(C)S(=O)(=O)c1ccc(C(=O)NCc2nnc(SCc3c(F)cccc3Cl)o2)cc1`, the inhibition is 6% (inactive) and -7% (inactive).

With `COc1ccc(CC(=O)NCC(c2ccsc2)N2CCc3ccccc3C2)cc1` (centres undefined), the inhibition was -5% (inactive).

For `C=CCNC(=S)NN=C(C)c1cc(OC)c(OC)c(OC)c1`, the inhibition was -5.43% (inactive). For the compound `COc1ccccc1CCNC(=O)CSc1nnc2ccc(-c3cccnc3)nn12`, the inhibition is -8.11% (inactive) and 15% (inactive).

For `Cc1oc2ccc(OCc3ccccc3)cc2c1C(=O)NCc1ccco1`, the inhibition was -4% (inactive).

Regarding `CC(C)Oc1ccc(C(=O)Nc2cc(=O)n(C)c(=O)n2C)cc1`, the inhibition is -9.4% (inactive). As for `COc1ccc(C)cc1NC(=O)Cc1cc(=O)[nH]c(SCc2ccc(F)cc2)n1`, the inhibition was -4% (inactive).

On to `COc1ccc(S(=O)(=O)N2CCOCC2)cc1NC(=O)CSc1cc(C)ccc1C`, for which the inhibition is 49.7% (active).

Consider `COc1ccc(C(=O)Nc2ccc(S(C)(=O)=O)cc2)cc1`, for which the inhibition is -8% (inactive). As to `Cc1ccc(NC(=O)Cc2csc(SCC(=O)c3ccc4c(c3)OCO4)n2)cc1F`, the inhibition is 0% (inactive).

On to `Cn1c(-c2ccc(F)cc2)cnc1SCC(=O)NNC(=O)Cc1ccccc1`, for which the inhibition was -3.92% (inactive). In the case of `COc1ccc(S(=O)(=O)N2CCOCC2)cc1NC(=O)Cc1coc2cc(C)ccc12`, the inhibition was -2.71% (inactive). Consider `CC(C)C(=NNc1ccccc1[N+](=O)[O-])c1ccccc1`, for which the inhibition is 64.3% (active).
